Results taken from PubChem BioAssay (NCATS).
Unmarked numbers belong to inactive results. The call rests on the fitted dose curve; in most records, active means well fitted curve in the direction sought with a large enough effect; inconclusive means small, poorly fitted or top-dose-only effect, or another doubt; inactive means no such curve, though single readings can be large or run the other way.

Assay: qHTS for compounds that reverse cellular toxicity of Amyloid beta (A-beta) peptide in yeast: LOPAC Validation Assay (AID 720559)
Conditions: yeast expressing A-beta; series mostly up to 46.1 µM; growth rescue, positive = activation: at the top concentration
Text: The A-beta peptide is produced by the processing of the amyloid precursor protein (APP) by two proteases, beta and gamma secretases. […] A-beta42 is regarded as the most amyloidogenic form due to its hydrophobicity; however, precisely how A-beta42 induces neurotoxicity is unclear. To understand further this biology and its potential therapeutic implications for human neurodegenerative disease, a quantitative high-throughput screen for compounds that reverse the cellular toxicity of the A-beta peptide was developed.
A yeast based screen was used because it recapitulates the salient feature of protein mis-folding disorder accurately. This cell-based phenotypic screen provides a significant, unbiased advantage by letting the compounds and models inform us which proteins or pathways are most relevant. The ideal chemical candidates would therefore have activity in both our primary yeast and secondary neuronal toxicity assays, as well as in mouse models. They will be valuable tools for dissecting diverse protein homeostasis pathologies and could potentially become the focus for future pre-clinical development. For this […] assay, inhibition of A-beta rescues the toxic effect in the yeast cell, resulting in increase of signals.
NIH Chemical Genomics Center [NCGC]
NIH Molecular Libraries Probe Centers Network [MLPCN]
Assay Submitter (PI): Susan Lindquist, Whitehead Institute, Massachusetts Institute of Technology
[1] Vassar R,et al (1999). Beta-secretase cleavage of Alzheimer's amyloid precursor protein by the transmembrane aspartic protease BACE. Science. 286: 735-741.
[2] Yan R, et al (1999). Membrane-anchored aspartyl protease with Alzheimer's disease beta-secretase activity. Nature.
Two and a half microliter / well of yeast growth medium were dispensed in a 1536 assay plate. Compounds were pinned using the Kalypsys robotic system followed by addition of 2.5 uL / well yeast solution. The assay plates were incubated at 30 C. After 48 hr, the absorbance signal at 600 nm was obtained using the PerkinElmer ViewLux plate reader to assess yeast growth. The data was normalized to the positive control of an equimolar mixture of ferric chloride (FeCl3) and clioquinol and to the negative control DMSO.

| Structure (SMILES) | growth rescue, positive = activation [%] |
| --- | --- |
| C[C@@H](N)C1CCC(C(=O)Nc2ccncc2)CC1 (stereo not given in full) | 1.48 |
| O=Nc1c(-c2c(O)[nH]c3cc(Br)ccc23)[nH]c2ccccc12 | -54.7 |
| O=C1c2c(O)cc(O)cc2OC(c2ccc(O)c(O)c2)C1O (stereo not given) | -1.06 |
| COc1ccccc1N1CCN(CCN(C(=O)C2CCCCC2)c2ccccn2)CC1 | -3.03 |
| CCN(CC)C(=S)SSC(=S)N(CC)CC | -62.3 |
| Cc1cccc(C#Cc2ccccc2)n1 | 2.97 |
| O=c1c(O)c(-c2ccc(O)cc2O)oc2cc(O)cc(O)c12 | 0.145 |
| CC1(C)NC(=O)N(c2ccc([N+](=O)[O-])c(C(F)(F)F)c2)C1=O | -4.44 |
| COc1cc2nc(N3CCN(C(=O)C4CCCO4)CC3)nc(N)c2cc1OC (stereo not given) | -8.72 |
| O=c1ccc2ccc(O)c(O)c2o1 | -4.15 |
| COc1cc2c(cc1OC)C1CC(=O)C(CC(C)C)CN1CC2 (stereo not given) | -6.81 |
| NCCCCNCCCN | -3.91 |
| Oc1ccc(-c2nc(-c3ccc(F)cc3)c(-c3ccncc3)[nH]2)cc1 | -4.57 |
| O=c1c(O)c(-c2cc(O)c(O)c(O)c2)oc2cc(O)cc(O)c12 | 5.46 |
| Nc1nc(N)c(N=O)c(OCC2CCCCC2)n1 | -9.76 |
| Cc1cc(O)c2c(c1)C(=O)c1cc(O)cc(O)c1C2=O | -26 |
| CC1(C)C(=O)N(CCN2CCC(C(=O)c3ccc(F)cc3)CC2)c2ccccc21 | -5.81 |
| CC(C)c1ccc2c(c1)c(SC(C)(C)C)c(CC(C)(C)C(=O)O)n2Cc1ccc(Cl)cc1 | -1.9 |

| Structure (SMILES) | growth rescue, positive = activation [%] |
| --- | --- |
| NC(=NCc1ccccc1)NC(=O)c1nc(Cl)c(N)nc1N | -6.54 |
| CC(=O)O[C@H]1C(=O)[C@@]2(C)C([C@H](OC(=O)c3ccccc3)[C@]3(O)C[C@H](OC(=O)[C@H](O)[C@@H](NC(=O)c4ccccc4)c4ccccc4)C(C)=C1C3(C)C)[C@]1(OC(C)=O)CO[C@@H]1C[C@@H]2O (stereo not given in full) | -1.43 |
| CN(C)CCCC1(c2ccc(F)cc2)OCc2cc(C#N)ccc21 (stereo not given) | -1.58 |
| C[C@H](Cc1ccc(O)c(O)c1)[C@@H](C)Cc1ccc(O)c(O)c1 | 8.38 |
| CCOC(=O)C(C)Oc1cccc2c(=O)n(CC(=O)Nc3ccc4c(c3)OCCO4)ccc12 (stereo not given) | 1.16 |
| CNC[C@H](O)c1ccc(O)c(O)c1 | -1.93 |
| OC(CN1CCN(c2cccc(Cl)c2)CC1)C(c1ccccc1)c1ccccc1 (stereo not given) | -5.25 |
| Nc1ccn([C@@H]2O[C@H](CO)[C@@H](O)C2O)c(=O)n1 (stereo not given in full) | -0.359 |
| O=C1NC(=O)C(c2ccccc2[N+](=O)[O-])=C1Nc1ccc(O)c(Cl)c1 | -5.56 |
| O=C(c1ccccc1)c1ccc2n1CCC2C(=O)O (stereo not given) | -1.76 |
| COc1ccc2cc([C@H](C)C(=O)O)ccc2c1 | -1.87 |
| Oc1ccc2ccccc2c1SSc1c(O)ccc2ccccc12 | -55.8 |
| Nc1nc(OCc2ccccc2)c2[nH]cnc2n1 | -2.04 |
| O=C(CCc1ccc(O)cc1)c1c(O)cc(O)cc1O | 3.83 |
| O=c1cc(N2CCOCC2)oc2c(-c3ccccc3)cccc12 | 1.23 |
| O=C(O)c1cccnc1Nc1cccc(C(F)(F)F)c1 | -13.1 |
| O=C1c2ccccc2-c2n[nH]c3cccc1c23 | -14.7 |
